Laboratory results as given in ChEMBL document CHEMBL3433997, “St. Jude Leishmania screening dataset” (2016).

How the values were obtained:
Assay type in all cases: functional
[1] = molecular target: Solute carrier family 2, facilitated glucose transporter member 1 (Homo sapiens) (UniProt P11166); assay: ST_JUDE_LEISH: Cytotoxicity at 2uM final concentration against transgenic Leishmania Mexicana promastigotes LmGLUT1 that are glucose transport deficient and complemented with the human glucose transporter GLUT1. Activity is measured by DNA content using SYBR green in vitro
[2] = molecular target: Hexose transporter 1 (Plasmodium falciparum) (UniProt O97467); assay: ST_JUDE_LEISH: Cytotoxicity at 2uM final concentration against transgenic Leishmania Mexicana promastigotes LmPfHT that are glucose transport deficient and complemented with the Plasmodium falciparum hexose transporter. Activity is measured by DNA content using SYBR green in vitro
[3] = molecular target: Glucose transporter (Leishmania mexicana) (UniProt O61059); assay: ST_JUDE_LEISH: Cytotoxicity at 2uM final concentration against transgenic Leishmania Mexicana promastigotes LmGT2 that are glucose transport deficient and complemented with the L. Mexicana glucose transporter 2. Activity is measured by DNA content using SYBR green in vitro

Sequence of Solute carrier family 2, facilitated glucose transporter member 1 (Homo sapiens) (P11166 whole entry): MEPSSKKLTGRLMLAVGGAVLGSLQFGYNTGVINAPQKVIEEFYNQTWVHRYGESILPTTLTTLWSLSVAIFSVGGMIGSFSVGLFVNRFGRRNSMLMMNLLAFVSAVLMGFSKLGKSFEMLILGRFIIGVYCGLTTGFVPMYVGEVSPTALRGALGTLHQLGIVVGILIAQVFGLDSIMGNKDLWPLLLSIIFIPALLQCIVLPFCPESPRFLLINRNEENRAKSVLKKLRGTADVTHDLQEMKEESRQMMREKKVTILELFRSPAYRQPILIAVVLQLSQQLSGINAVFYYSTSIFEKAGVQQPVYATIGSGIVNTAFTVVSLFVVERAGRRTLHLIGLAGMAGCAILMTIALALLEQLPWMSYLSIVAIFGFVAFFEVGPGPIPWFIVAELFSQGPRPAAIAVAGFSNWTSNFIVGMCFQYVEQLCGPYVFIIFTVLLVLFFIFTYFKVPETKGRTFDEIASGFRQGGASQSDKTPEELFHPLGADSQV

Row | Compound | inhibition [1] [%] | inhibition [2] [%] | inhibition [3] [%]
1 | O=C(N[C@H]1CCN(Cc2ccc(OCCCN3CCCCC3)cc2)C1)c1cc(Cl)cc(Cl)c1 | 1.71 | 7.28 | 2.29
2 | O=C1Nc2cccc3c2C1(CCCN1CCC(c2c[nH]c4cc(C(F)(F)F)ccc24)CC1)CCC3 (stereo not drawn) | -0.49 | -2.03 | -0.71
3 | CO/C(=C\C=C\c1cc2cc(Cl)c(Cl)cc2[nH]1)C(=O)NCCCN1CCC(c2ccccc2)CC1 | 2.73 | 5.04 | 1.33
4 | CS(=O)(=O)c1ccc2[nH]c(-c3cc(-c4cccc(F)c4)cnc3N)nc2c1 | 5.71 | 3.53 | 3.04
5 | CCN(CC)CCN(Cc1ccc(-c2ccc(C(F)(F)F)cc2)cc1)C(=O)Cn1c(CCc2c(F)cccc2F)nc(=O)c2ccccc21 | 4.96 | 4.88 | 5.59
6 | COc1cc(NC(=O)c2sc(-c3ccc(Cl)cc3)cc2NC(=O)c2cccc(N(C)C)c2)ccc1OCCN1CCCC1 | 0.3 | 0.22 | 0.53
7 | COc1ccccc1-c1nc2c(ccc3nc(N)nc(N)c32)[nH]1 | 49.5 | 58.8 | 4.58
8 | Cc1cc(N(C)C)nc(Nc2ccc(NC(=O)c3ccccc3F)cc2)n1 | 1.36 | 12.2 | 2.04
9 | CCCN(CCC)C(=O)c1cc(C(=O)N[C@@H](Cc2ccccc2)[C@H](O)CNC(C)(C)c2cccc(OC)c2)cc(N2CCCCS2(=O)=O)c1 | 1.96 | 1.53 | 2.14
10 | Cc1cccc2nc(-c3cccc(-c4cccc(NC(=O)Cc5ccc[n+]([O-])c5)c4)c3)[nH]c12 | 1.71 | 1.78 | 0.81
11 | COc1ccc(NC(=O)[C@H](CC(C)C)Nc2cc(C)nc(NCCc3cccs3)n2)cc1 | -2.08 | 1.29 | -1.58
